In PubChem BioAssay AID624167 (Sanford-Burnham Center for Chemical Genomics, 2012) one finds inhibition data, which are given here for 16 molecules.

A short description of the assay: inhibition of PEG-3 promoter-driven reporter – cell-based, HeLa, luciferase, CREF/GAPDH counter-screen panel, dose response (AID 624167). Particulars: CREF/GAPDH counter-screens; run 2, dose range 1, at 100 µM (top of the series). (Counterscreens check selectivity or assay interference.)
With `Cc1nc(C)c(C(=O)N/N=C/c2cc(Br)ccc2O)s1`, the inhibition (as a rule, the change of the read-out against control, counted positive when it falls) was 6.13%. Take `CC(=O)NC(c1ccc(Cl)cc1Cl)c1ccc2cccnc2c1O` (stereo unspecified): the inhibition worked out at 61.7%. As for `COc1cc(CNCCCN2CCOCC2)cc(Br)c1OCc1ccc(Cl)cc1`, the figure is 90.7%; as for `N=c1n(CC(=O)c2ccc([N+](=O)[O-])cc2)c2ccccc2n1Cc1ccc(Cl)cc1`, 90.8%; as for `CC(/C=C/c1ccccc1)=N/NC(=O)c1cc([N+](=O)[O-])cc([N+](=O)[O-])c1`, 12.6%. As for `CCCCC(=O)NC(c1ccccc1OC)c1ccc2cccnc2c1O` (stereo unspecified), the figure is 50.9%; as for `CC(C)(C)c1ccc(Oc2ccc(N)cc2)cc1`, 95.6%; as for `CN1C/C(=C/c2ccccc2[N+](=O)[O-])C(=O)/C(=C\c2ccccc2[N+](=O)[O-])C1`, 53.9%. As for `O=C(CNC(=O)C(c1ccccc1)c1ccccc1)N/N=C/c1ccc(O)cc1O`, the figure is 22.3%. Regarding `O=[N+]([O-])c1ccc(S(=O)(=O)c2ccccc2)nc1`, the inhibition was 94.5%. As for `COc1cccc(/C=N/NC(=O)c2c(C)nc3ccc(Cl)cn23)c1O`, the inhibition was -51.4%. Take `Cc1ccc(OCC(=O)c2cc(C)n(-c3ccccc3)c2C)c([N+](=O)[O-])n1`: the inhibition stood at 65.4%. Then `Cc1ccc(-n2c(N)c(C(=O)Nc3c(C)n(C)n(-c4ccccc4)c3=O)c3nc4ccccc4nc32)cc1`, with 81.3%. As for `C(=N\Nc1ccc2ccccc2n1)/c1ccc2c(c1)OCCO2`, the inhibition turned out to be 92%. As for `COc1cccc2c1C(=O)c1c(O)c3c(c(O)c1C2=O)CC(O)(C(C)=NNC(=O)c1ccc(Cl)c(Cl)c1)CC3OC1CC(N)C(O)C(C)O1` (stereo unspecified), the figure is 99.4%; as for `COCCCNC(=O)c1ccc(Cn2c(=O)c3ccccc3n(Cc3ccccc3C#N)c2=O)cc1`, 25.1%.
